Potency and affinity values are given separately. Calls of active or inactive are those of the source.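 The calls were made as follows: active = cell-killing compounds whose fitted half-effect concentration is at most twice their highest valid dose; inconclusive = flat curve with 30 to 70% signal loss, or poor fit; inactive = the rest.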

This assay in a line: cytotoxicity in A549 cells, dose response, cytotoxicity control, cell-based, CellTiter-Glo luminescence, cherry-pick (AID 743484). The following applies: A549 viability, CellTiter-Glo ATP luminescence, 72 h; series mostly up to 26 µM.
As for `C[C@@H]1CCCCO[C@H](CN(C)CC2CC2)[C@H](C)CN([C@@H](C)CO)C(=O)c2cc(NC(=O)Nc3cccc4ccccc34)ccc2O1`, the molecule was classed as inactive. The result for `Cc1c(C(=O)O)sc2nc(CSc3ncc(C(F)(F)F)cc3Cl)[nH]c(=O)c12` reads “inactive”; that for `Cc1[nH]c(=S)sc1Cc1ccc(Cl)c(Cl)c1`, “inactive”; that for `CC[C@H]1OC(=O)[C@H](C)[C@@H](O[C@H]2C[C@@](C)(OC)[C@@H](O)[C@H](C)O2)[C@H](C)[C@@H](O[C@@H]2O[C@H](C)C[C@H](N(C)C)[C@H]2O)[C@](C)(O)C[C@@H](C)[C@@H]2N[C@@H](COCCOC)O[C@H]([C@H]2C)[C@]1(C)O`, “inactive”. The result for `COC(=O)c1c(NC(=O)CCC(=O)O)sc(Cc2ccccc2)c1C` reads “inactive”.

`CCOC(=O)c1c(NC(=O)Cc2cccs2)sc(C)c1C`: the call was inactive. The entry for `C[C@@H]1CCCCO[C@H](CN(C)C(=O)CCCN(C)C)[C@H](C)CN([C@@H](C)CO)C(=O)c2cc(NC(=O)Nc3cccc4ccccc34)ccc2O1` is “inactive”; for `CCOc1ccccc1NC(=O)c1ccc2ccccc2c1` it is “inactive”.

In the case of `COc1cccc(C(=O)Nc2cc(C)nn2-c2ccccc2)c1OC`, the molecule was called inactive.

As for `COc1ccc(Cn2c(-c3ccc(Cl)cc3)c[n+]3ccccc23)cc1`, the molecule was classed as inactive. The entry for `Cc1cc(C)c(OCCNC(=O)c2ccccc2Sc2ccccc2C#N)c(C)c1` is “inactive”; for `COc1ccc(-n2cc(-c3ccccc3)c3c(N4CCOCC4)ncnc32)cc1` it is “inactive”. The result for `O=C(O)c1cc([N+](=O)[O-])ccc1NCc1ccccc1` reads “inactive”. The result for `COc1ccc2[nH]c3c(=O)n(CCCCC(=O)NCCC(C)C)c(=S)[nH]c3c2c1` reads “inactive”.
